Consider ten compounds from ChEMBL document CHEMBL4513143, “CO-ADD screening of University of Natural Resources and Life (Austria) compounds”.

For orientation: Inhibition means the drop in the measured response relative to a control, in per cent. A low value points to a weak effect.

In experiment [1] the test system is Staphylococcus aureus. Conditions: Concentration 32 ug.mL-1; ASSAY_TEST Inhibition of Bacterial Growth; detection method Absorption (OD600); MEDIA CAMHB; plate type 384well; NBS; CORNING #3640; time 18 hr.
For experiment [2], the system named is Escherichia coli. As to conditions: Concentration 32 ug.mL-1; ASSAY_TEST Inhibition of Bacterial Growth; detection method Absorption (OD600); MEDIA CAMHB; plate type 384well; NBS; CORNING #3640; time 18 hr.

Measured potencies and affinities stand elsewhere.

For the compound `CCN(CC)CC.C[C@H](CC1O[C@H]([C@@H](O)CO)[C@@H](O)[C@H](O)[C@@H]1O)OP(=O)(O)OC[C@H]1O[C@@H](n2cnc3c(N)ncnc32)[C@H](O)[C@@H]1O` (stereo not given in full), the Inhibition in experiment [1] stood at 25.31%; in experiment [2], 11.12%.

On to `CCN(CC)CC.C[C@@H](CC1O[C@H]([C@@H](O)CO)[C@@H](O)[C@H](O)[C@@H]1O)OP(=O)(O)O` (stereo not given in full), for which the Inhibition was 24.59% in experiment [1] and 26.95% in experiment [2].

`CC(=O)CC1O[C@H]([C@@H](O)CO)[C@@H](O)[C@H](O)[C@@H]1O` (stereo not given in full): the Inhibition in experiment [1] was found to be 21.72%; in experiment [2], 24.3%.

For `CCN(CC)CC.C[C@H](CC1O[C@H]([C@H](O)CO)[C@@H](O)[C@H](O)[C@@H]1O)OP(=O)(O)OC[C@H]1O[C@@H](n2cnc3c(N)ncnc32)[C@H](O)[C@@H]1O` (stereo not given in full), the results for the Inhibition in experiment [1] and in experiment [2] were 30.75% and 16.06%, respectively.

Regarding `OC[C@@H](O)[C@H]1OC(O)C[C@@H](O)[C@@H]1O` (stereo not given in full), the Inhibition came out at 21.66% in experiment [1] and 15.99% in experiment [2].

On to `CCN(CC)CC.O=P(O)(O)OC1C[C@@H](O)[C@H](O)[C@@H]([C@H](O)CO)O1` (stereo not given in full), for which the Inhibition stood at 23.92% in experiment [1] and 21.41% in experiment [2].

With `CCN(CC)CC.C[C@H](CC1O[C@H]([C@@H](O)CO)[C@@H](O)[C@H](O)[C@@H]1O)OP(=O)(O)O` (stereo not given in full), the Inhibition was 23.43% in experiment [1] and 26.24% in experiment [2].

For the compound `N.O=C(O)C1(O)C[C@@H](O)[C@H](O)[C@@H]([C@@H](O)CO)O1` (stereo not given in full), the Inhibition in experiment [1] is listed as 25.6%; in experiment [2] it was 22.94%.

With `CCN(CC)CC.C[C@@H](CC1O[C@H]([C@@H](O)CO)[C@@H](O)[C@H](O)[C@@H]1O)OP(=O)(O)OC[C@H]1O[C@@H](n2cnc3c(N)ncnc32)[C@H](O)[C@@H]1O` (stereo not given in full), the Inhibition in experiment [1] stood at 27.76%; in experiment [2] it was 16.43%.

With `CCN(CC)CC.C[C@@H](CC1O[C@H]([C@H](O)CO)[C@@H](O)[C@H](O)[C@@H]1O)OP(=O)(O)OC[C@H]1O[C@@H](n2cnc3c(N)ncnc32)[C@H](O)[C@@H]1O` (stereo not given in full), the figures for the Inhibition in experiment [1] and in experiment [2] were 27.38% and 10.57%, respectively.
